Data from the supplement of paper PMC6555819.

Legend:
Assay in all cases: PBM binding z-score (relative to random genomic background probes); higher = stronger binding; sequences stand for … in GC…GCGATTGACAGCGTAGAATGAAGG
[1] = system: FXR:RXRa (NR concentration 270 nM, RXRa partner concentration 90 nM)
Method in brief: (§1)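 Binding z-scores were set against random background probes. The data came from custom Agilent 4×180K protein-binding microarrays carrying double-stranded probes with 34-nt variable regions, incubated 1 h with ligand-free nuclear receptor dimers. Partner-specific antibodies detected binding, and scanned fluorescence was regression-normalized.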

[2] = system: LXRa:RXRa (NR concentration 270 nM, RXRa partner concentration 90 nM)
Method in brief: as §1

[3] = system: LXRa homodimer (NR concentration 270 nM)
Method in brief: as §1

[4] = system: LXRb:RXRa (NR concentration 270 nM, RXRa partner concentration 90 nM)
Method in brief: as §1

[5] = system: LXRb homodimer (NR concentration 270 nM)
Method in brief: as §1

[6] = system: PPARa:RXRa (NR concentration 270 nM, RXRa partner concentration 90 nM)
Method in brief: as §1

[7] = system: PPARg:RXRa (NR concentration 180 nM, RXRa partner concentration 90 nM)
Method in brief: as §1

[8] = system: PPARg:RXRa 270nM:90nM, anti-RXR (NR concentration 270 nM, RXRa partner concentration 90 nM)
Method in brief: as §1

[9] = system: PPARg:RXRa 30nM:10nM, anti-RXR (NR concentration 30 nM, RXRa partner concentration 10 nM)
Method in brief: as §1

[10] = system: PPARg:RXRa 90nM:30nM, anti-RXR (NR concentration 90 nM, RXRa partner concentration 30 nM)
Method in brief: as §1

[11] = system: PPARg:RXRa DBDmut IVT, anti-RXR (DBD mutation: RXRa K156A/R161A, NR concentration 270 nM, RXRa partner concentration 90 nM)
Method in brief: as §1

[12] = system: PPARg:RXRa IVT, anti-PPARg (NR concentration 270 nM, RXRa partner concentration 90 nM)
Method in brief: as §1

[13] = system: PPARg DBDmut:RXRa IVT, anti-PPARg (DBD mutation: PPARg1 K132A/R137A, NR concentration 270 nM, RXRa partner concentration 90 nM)
Method in brief: as §1

[14] = system: PPARg DBDmut IVT, anti-PPARg (DBD mutation: PPARg1 K132A/R137A, NR concentration 270 nM)
Method in brief: as §1

[15] = system: PPARg homodimer (NR concentration 180 nM)
Method in brief: as §1

[16] = system: PXR:RXRa (NR concentration 270 nM, RXRa partner concentration 90 nM)
Method in brief: as §1

[17] = system: PXR homodimer (NR concentration 270 nM)
Method in brief: as §1

[18] = system: RARa:RXR (NR concentration 270 nM, RXRa partner concentration 90 nM)
Method in brief: as §1

[19] = system: RARa homodimer (NR concentration 270 nM)
Method in brief: as §1

[20] = system: RARb:RXRa (NR concentration 270 nM, RXRa partner concentration 90 nM)
Method in brief: as §1

Sequence	PBM binding z-score [1]	PBM binding z-score [2]	PBM binding z-score [3]	PBM binding z-score [4]	PBM binding z-score [5]	PBM binding z-score [6]	PBM binding z-score [7]	PBM binding z-score [8]	PBM binding z-score [9]	PBM binding z-score [10]	PBM binding z-score [11]	PBM binding z-score [12]	PBM binding z-score [13]	PBM binding z-score [14]	PBM binding z-score [15]	PBM binding z-score [16]	PBM binding z-score [17]	PBM binding z-score [18]	PBM binding z-score [19]	PBM binding z-score [20]
CCTTTCGGGTCACTCCAGGTTATAGCATCGGAGT	4.95	7.32	2.02	5.17	0.836	4.58	3.15	3.78	1.09	2.75	2.65	3.53	0.307	-0.494	2	4.94	0.803	3.73	0.474	4.01
CAAACTACGTCACAGAGGTCAAAGTCCGTGCGTA	4.81	5.44	5.72	5.02	1.87	5.12	3.52	4.59	1.9	3.91	0.625	2.48	1.33	0.372	2.66	5.74	2.1	5.74	1.25	3.98
TCTATTAGTTGAAGGGCAACCGACGAGTCCGTTT	0.607	1.21	0.32	0.682	0.453	0.751	0.154	2.11	3.61	2.69	2.35	0.776	1.09	0.986	1.26	1	1.32	0.605	0.801	1.61
AATACAGGGTCACTAGGCCAGAGAAGGTACGAAT	5.79	5.03	1.01	3.99	0.795	5.85	7.78	6.43	3.11	5.35	4.07	5.68	1.28	1.34	1.96	3.02	0.776	3.74	0.823	4.2
TCTAGTTGGTCAAAGGTCACTCACTCGAAATGCG	5.38	5.18	3.77	5.13	2.23	6.16	11.5	10	10.6	12.1	3.67	6.11	2.62	1.66	4.97	5.78	1.56	7.3	3.14	4.93
CAGAGTAGGTTATGGGGCATTCAGGCAACGGTGA	0.558	0.666	0.0454	0.833	-0.04	2.78	4.39	5.4	3.13	5.42	3.95	4.66	1.11	0.548	1.69	0.233	0.246	0.549	0.726	1.23
TAGCCTAGGTCTTTCAGGGGCCAGTATAGAAAGC	-0.49	-0.379	-0.527	-0.066	-0.296	-0.263	-0.284	-0.623	-0.57	-0.453	-0.411	0.431	-0.836	0.0901	-0.27	-0.417	-0.804	-0.214	-1.24	0.577
CCTAGTTGTTCAAGGTCACACACGCTATAGGTAC	4.9	4.93	4.85	4.17	1.95	4.26	2.64	3.12	1.55	2.55	1.86	2.8	2.46	1.22	4.99	4.73	3.83	5	4.94	4.12
TCTGATAGGTCAGTTGGTCAGCTAACGAGCTGCC	2.27	2.12	0.378	1.59	0.846	2.67	1.19	2.4	2.52	2.3	2.34	2.26	-0.134	1.25	1.43	0.816	-0.173	1.01	-0.0552	3.63
AGTCAAAGTTCATCTAGGGAACGTAAGATATGCT	6.67	5.95	4.72	3.68	1.64	4.69	6.38	6.34	3.44	5.6	0.178	2.78	1.05	1.04	1.73	4.88	4.28	3.41	1.1	4.92
GCTAGCCGGCCATTTGGGTCACTCAATGACGGGC	0.14	-0.0989	-0.475	-0.0153	-0.65	1.12	0.338	0.0131	-0.633	-0.159	0.149	1.18	-0.74	-1.42	-0.135	0.15	-0.217	0.452	-1.3	1.19
CCTACTGTGCCAAGGTCATTGATCAGTCAAAGCA	3.24	3.74	1.67	3.26	0.681	4.05	3.18	3.78	1.24	2.83	3.52	3.07	-0.148	0.41	2.81	3.87	1.91	3.76	1.37	3.28
CCTAGCAGGCCAGGGTCACTCACGCATTTCGCTT	2.04	1.57	-0.247	1.73	-0.927	2.94	0.599	1.29	-0.606	0.36	0.345	0.942	-0.473	-1.26	1.45	2.31	-0.101	3.17	0.177	2.41
AGAACGAGGGCGCGCTGAGTTGATAGCAGAGTAG	-0.365	-0.482	-0.786	-0.508	-1.21	0.138	0.362	-0.296	-0.293	-0.308	1.09	0.807	-0.354	-0.835	-0.746	0.224	-0.402	-0.0213	-1.26	0.529
